{"source": "PubChem BioAssay AID504415", "about": "(Broad Institute, 2011)", "assay": "viability loss in Mcl1-dependent HMC-1-8 cells, dose response, selectivity assay for A1 inhibitor project, cell-based, luminescence, dry powder (AID 504415)", "note": "Results with a measured potency or affinity are listed apart. Records with an inconclusive call do not appear. Calls of active or inactive are those of the source.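 The calls were made as follows: active = compound lowering the signal whose fitted half-maximal concentration is at most ten times its top tested dose; inconclusive = flat curve with 30 to 70% loss, or poor fit; inactive = the rest.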", "data": [{"smiles": "C/C1=C/C(=O)O[C@@H]2C[C@@H](CC[C@H](C)/C=C\\CC1)O[C@@](O)(C1CSC(=O)N1)C2", "note": "(stereo partly specified)", "values": [{"measurement": "outcome", "value": "inactive"}]}]}
